The list is not random: actives were taken first. Their share in the collection is about 0.37%.
Rac1 act GTP bind: GTP binding modulators of activated mutant Rac1, primary screen, biochemical, bead-based flow cytometry, multiplex, fluorescent GTP; Ras-related C3 botulinum toxin substrate 1 (Homo sapiens), P63000; GST-Rac1 activated beads; actives lie on both sides; 100% means binding = to untreated wells; AID 764, 2007; 190,000 compounds, 0.11% hits; percent activity (GTP binding), % at 10 µM;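 active = GTP binding at least 20 percentage points away from the 100% baseline, in either direction, so actives lie on both sides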
HRas wt GTP: modulators of GTP binding to HRas wildtype, primary screen, biochemical, bead-based flow cytometry, multiplex; GST-Ras wt beads, Bodipy-FL-GTP binding; actives lie on both sides; 190,000 compounds, 0.14% hits; GTP binding activity, % at 10 µM; GTPase HRas (Homo sapiens), P01112;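 active = GTP binding activity at least 20% away from the 100% baseline, either lowered as inhibitor or raised as activator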;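 also: 0% = unlabeled GTP competition control and 100% = no-compound control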
Target sequence (P01112 whole entry, looked up): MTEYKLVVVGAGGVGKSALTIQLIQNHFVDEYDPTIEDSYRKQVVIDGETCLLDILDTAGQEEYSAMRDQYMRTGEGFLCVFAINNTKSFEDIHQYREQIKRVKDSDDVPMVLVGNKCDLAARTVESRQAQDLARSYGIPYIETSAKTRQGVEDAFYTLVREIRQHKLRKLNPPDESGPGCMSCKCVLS
Rab7 wt modul: modulators of GTP binding to Rab7, primary screen, biochemical, wildtype, multiplex bead flow cytometry. Rab7 GTPase wild type (dog), Bodipy-FL-GTP binding. GST-Rab7 beads, fluorescent GTP binding; actives lie on both sides; untreated = 100%, excess cold GTP = 0%. GTP binding activity (percent of control), % at 10 µM. 190,000 compounds, 0.055% hits;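 active = fluorescent GTP binding to Rab7 beads changed by at least 20 points from the 100% baseline, either direction, mostly lower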;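 also: median green fluorescence of bound Bodipy-FL-GTP per Rab7 bead population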
Rab2A wt mod: modulators of GTP binding to Rab2A wildtype, primary screen, biochemical, dog, bead-based flow cytometry, multiplex; 190,000 compounds, 0.19% hits; GST-Rab2 wt beads, Bodipy-GTP binding; GTP binding activity, % at 10 µM;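 active = GTP binding activity at least 20 points away from 100%, either lowered or raised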;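 also: 0% = beads with excess unlabeled GTP and 100% = no-compound control corrected for plate trend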
Rac1 wt GTP bind: wildtype Rac1 GTP binding modulators, primary screen, biochemical, GST-Rac1 beads, flow cytometry, multiplex; Ras-related C3 botulinum toxin substrate 1 (Homo sapiens), P63000; fluorescent GTP binding; actives lie on both sides; 0 = cold GTP competed, 100 = untreated; GTP binding activity (% of control), % at 10 µM; 190,000 compounds, 0.27% hits; AID 757, 2007;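 active = GTP binding activity at least 20 points away from the 100% control level, either lower or higher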
Cdc42 wt GTP: modulators of GTP binding to wildtype Cdc42, primary screen, biochemical, multiplex bead flow cytometry, Bodipy-GTP. AID 761, 2007. GST-Cdc42 beads; actives lie on both sides. 190,000 compounds, 0.2% hits. Cell division control protein 42 homolog (Homo sapiens), P60953. percent activity (GTP binding), % at 10 µM;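 active = percent activity GTP binding at least 20 points away from the 100% baseline, either down as inhibitor or up as activator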;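 also: median bead fluorescence of bound Bodipy-FL-GTP at 100 nM; 0% = excess unlabeled GTP control and 100% = no compound control; below 100% means less GTP binding so inhibitor and above means activator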
Target sequence (P60953 whole entry, looked up): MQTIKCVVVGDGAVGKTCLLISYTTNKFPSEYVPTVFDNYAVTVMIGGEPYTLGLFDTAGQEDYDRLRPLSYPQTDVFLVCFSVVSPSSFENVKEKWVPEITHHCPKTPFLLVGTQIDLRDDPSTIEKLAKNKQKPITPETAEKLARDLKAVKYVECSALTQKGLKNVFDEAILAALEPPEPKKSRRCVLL
The depositor's hits bear a star; [ ] = remark or other dose.

SMILES	Rac1 act GTP bind	HRas wt GTP	Rab7 wt modul	Rab2A wt mod	Rac1 wt GTP bind	Cdc42 wt GTP
CC1CC(C)CN(S(=O)(=O)c2ccc(C(=O)N3CCN(c4ccccc4)CC3)cc2)C1 (stereo not given)	99.0	103.0	106.0	102.0	102.0	102.0
Cn1nc([N+](=O)[O-])c(C(C#N)c2ccccn2)c(Cl)c1=O (stereo not given)	61.0*	82.0	93.0	80.0	84.0	79.0*
O=C(NCc1cccnc1)c1cccn2c(=O)c3sccc3nc12	86.0	87.0	91.0	82.0	76.0*	87.0
CC(=O)Oc1ccc2c(c1)cc(C)n2C	101.0	98.0	98.0	98.0	99.0	99.0
Cc1c(CN(C)C(=O)/C=C/c2ccc([N+](=O)[O-])cc2)cnn1C	99.0	96.0	98.0	98.0	103.0	100.0
COc1ccc(-c2csc(NC(=O)Cc3cccc4ccccc34)c2C(=O)O)cc1	82.0	78.0*	81.0	75.0*	70.0*	76.0*
COc1ccc2nc(C)cc(SCC(=O)N/N=C/c3ccc(O)c(O)c3)c2c1	82.0	72.0*	91.0	68.0*	79.0*	69.0*
Cc1ccc(CS(=O)(=O)CCC(=O)N2CCOCC2)cc1	93.0	98.0	97.0	94.0	95.0	97.0
COc1cc(N=c2oc3c(C)ncc(CO)c3cc2C(N)=O)cc(OC)c1OC	83.0	68.0*	91.0	67.0*	64.0*	68.0*
CC1CC(C)CN(C(=O)COc2ccc([N+](=O)[O-])cc2Cl)C1 (stereo not given)	92.0	97.0	103.0	99.0	96.0	97.0
COc1cccc(C2CC(c3ccccc3OC)n3ncnc3N2)c1 (stereo not given)	98.0	100.0	100.0	99.0	107.0	98.0
CCOC(=O)CSc1ccc2nnc(-c3cccs3)n2n1	97.0	94.0	95.0	90.0	92.0	99.0
COc1cc(/C=C/C(=O)O)cc(S(=O)(=O)NCc2ccc3c(c2)OCO3)c1OC	100.0	97.0	100.0	99.0	102.0	100.0
CCCN1C(=O)/C(=C\C=C2/Sc3ccccc3N2CC)SC1=S	75.0*	68.0*	77.0*	74.0*	69.0*	73.0*
CCn1cc(C(=O)O)c(=O)c2cc(F)c(N/N=C/c3ccccc3[N+](=O)[O-])cc21	78.0*	63.0*	77.0*	58.0*	64.0*	82.0
CCc1sc(C(=O)Nc2ccc(F)cc2C)cc1C	98.0	97.0	98.0	98.0	104.0	99.0
CCOc1ccc(CCNc2ccc3nnc(-c4ccccc4)n3n2)cc1OCC	89.0	74.0*	88.0	76.0*	76.0*	79.0*
CCOc1ccc(NCc2ccccc2OCc2cccc(F)c2)cc1	115.0	114.0	106.0	113.0	129.0*[activator]	115.0
O=C(O)c1cccc(NC(=S)N/N=C/c2ccccc2OCc2ccc(Br)cc2)c1	94.0	97.0	98.0	93.0	94.0	89.0
Cc1ccc(COc2ccsc2C(=O)O)cc1	115.0	114.0	98.0	117.0	118.0	120.0*[activator]
O=C(COC(=O)/C=C/c1cccs1)Nc1ccccc1Cl	91.0	93.0	93.0	90.0	91.0	92.0
Cc1ccc(-c2ccc(/C=C(\C#N)C(=O)Nc3cc(C)nn3-c3ccccc3)o2)cc1	120.0*[activator]	127.0*[activator]	107.0	109.0	97.0	101.0
CCN1C(=O)CC2(C[N+]3(C)CCC2CC3)C1=O (stereo not given)	100.0	103.0	97.0	98.0	105.0	102.0
